Compounds without any hit were thinned out: in the full panel of roughly 83,000, 20% have a hit.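 Negative percent growth values reflect cell death: -40 means 40% of the cells present at the start died, and -100 means all died.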 The source made the active and inactive calls. Rule for the calls: active = growth percent below 10; inactive = the rest.
Key:
Assay in all cases: NCI-60 one-dose screen, 48 h (100 = growth as untreated, 0 = no growth, -100 = all killed)
[1] = test system: DU-145 prostate; conditions: 10 µM unless noted
[2] = test system: K-562 leukemia; conditions: 10 µM unless noted
[3] = test system: MALME-3M melanoma; conditions: 10 µM unless noted
[4] = test system: MDA-MB-231 breast; conditions: 10 µM unless noted
[5] = test system: RXF 393 renal; conditions: 10 µM unless noted
[6] = test system: SF-268 CNS; conditions: 10 µM unless noted
[7] = test system: SF-295 CNS; conditions: 10 µM unless noted
[8] = test system: SF-539 CNS; conditions: 10 µM unless noted
[9] = test system: UACC-257 melanoma; conditions: 10 µM unless noted
[10] = test system: HCT-15 colon; conditions: 10 µM unless noted
[11] = test system: HT29 colon; conditions: 10 µM unless noted
[12] = test system: SNB-75 CNS; conditions: 10 µM
[13] = test system: SNB-19 CNS; conditions: 10 µM unless noted
[14] = test system: U251 CNS; conditions: 10 µM unless noted
[15] = test system: PC-3 prostate; conditions: 10 µM unless noted
[16] = test system: SK-MEL-5 melanoma; conditions: 10 µM unless noted
[17] = test system: UACC-62 melanoma; conditions: 10 µM unless noted
[18] = test system: LOX IMVI melanoma; conditions: 10 µM unless noted
[19] = test system: SK-MEL-28 melanoma; conditions: 10 µM unless noted
[20] = test system: M14 melanoma; conditions: 10 µM unless noted

Measured: growth

Cc1nn(-c2ccc([N+](=O)[O-])cc2)c2ncnc(NCCc3ccccc3)c12
inactive: [1] 110% | [2] 76.8% | [3] 121% | [4] 102% | [5] 102% | [6] 94.7% | [7] 111% | [8] 99.5% | [9] 106% | [10] 95.4% | [11] 103% | [12] 87.9% | [13] 97.2% | [14] 102% | [15] 88.7% | [16] 104% | [17] 90.5% | [18] 103% | [19] 106%

CCCCCc1cc[n+](CC(=O)c2ccc([N+](=O)[O-])cc2)cc1
inactive: [1] 79.2% | [2] 34.7% | [3] 85.2% | [4] 70% | [5] 97.6% | [6] 87.3% | [7] 95.2% | [8] 96.9% | [9] 35.6% | [10] 94.4% | [11] 21.5% | [12] 89.6% | [13] 87.9% | [14] 48.4% | [15] 59.5% | [16] 22% | [17] 91.1% | [18] 45.9% | [19] 106%

COc1ccncc1S(=O)(=O)NC(=O)Nc1ccc(Cl)c(Cl)c1
active: [9] -32.8%
inactive: [1] 109% | [2] 77.5% | [3] 90.1% | [4] 100% | [5] 79.3% | [6] 91% | [7] 85.4% | [8] 107% | [10] 101% | [11] 102% | [12] 78.3% | [13] 96.8% | [14] 94.9% | [15] 91.9% | [16] 120% | [17] 66.7% | [18] 64.9% | [19] 120%

S=C1CC(=S)NC(=S)N1
inactive: [1] 108% | [2] 119% | [3] 121% | [4] 106% | [5] 107% | [6] 102% | [7] 116% | [9] 105% | [20] 103% | [10] 116% | [12] 92.5% | [13] 96.1% | [14] 103% | [15] 107% | [16] 105% | [17] 100% | [18] 94.6% | [19] 108%

O=C1c2c(c3c4ccccc4n(CCCCCCBr)c3c3[nH]c4ccccc4c23)C(=O)N1O
active: [2] 8.97% | [3] -20% | [4] -13.8% | [7] 4.87% | [8] -6% | [10] 7.75% | [11] -19.7% | [15] 4.24% | [16] -69.5% | [18] -70.2%
inactive: [1] 22.6% | [5] 29.1% | [6] 24.7% | [20] 15.5% | [13] 24.2% | [14] 10.9%

COc1c2occc2c(OC)c2c(=O)c(-c3cc(-c4ccc(F)cc4)c(C#N)c(N)n3)c(C)oc12
inactive: [1] 30.3% | [2] 19.5% | [3] 88.8% | [4] 30% | [5] 44.4% | [6] 35.5% | [7] 56.5% | [8] 67.7% | [20] 70.6% | [10] 31.4% | [11] 14.2% | [13] 51.2% | [14] 30.6% | [15] 22.8% | [16] 37.1%
active: [18] 6.13%

c1ccc(-c2cn(-c3ccccc3)c(-c3ccccc3)n2)cc1
active: [2] -51.5% | [9] -45.3%
inactive: [1] 71.4% | [3] 95% | [4] 94.3% | [5] 79.9% | [6] 85.5% | [7] 127% | [8] 73.5% | [10] 60.9% | [11] 70.5% | [12] 81.3% | [13] 85.6% | [14] 56.4% | [15] 59.5% | [16] 108% | [17] 76.9% | [18] 69.3% | [19] 98.9%

O=C(/C=C\c1cccc([N+](=O)[O-])c1)/C=C/c1cccc([N+](=O)[O-])c1
inactive: [1] 93.1% | [2] 70.5% | [3] 110% | [4] 90.1% | [5] 79.6% | [6] 78.5% | [7] 100% | [8] 101% | [9] 90.2% | [12] 94.3% | [13] 94.5% | [14] 22.6% | [15] 82.1% | [16] 100% | [17] 78.1% | [19] 102%
active: [11] 9.81% | [18] -89.7%

COc1ccc(/C=C2\N=C(c3ccccc3)N(C(=O)c3ccccc3O)NC2=O)cc1
inactive: [1] 110% | [2] 86.5% | [3] 89.9% | [4] 84.6% | [5] 105% | [6] 108% | [7] 92.9% | [8] 95.3% | [9] 110% | [20] 98.8% | [13] 96.6% | [14] 94.2% | [16] 101% | [17] 82.8% | [18] 95.6% | [19] 109%

C=C1C(=O)O[C@H]2[C@H]1CC/C(Cn1cc(-c3cccc(Cl)c3)nn1)=C\CC[C@@]1(C)O[C@@H]21
active: [1] -99.4% | [2] 0.665% | [3] -77.3% | [4] -54.1% | [5] -88.4% | [6] -47.9% | [8] -76.7% | [20] -56.4% | [10] -72.3% | [11] -56.3% | [14] -71.1% | [15] -59.1% | [16] -52.6% | [18] -91.1%
inactive: [7] 72.4% | [13] 37.9%

COc1ccc(C2NN=C3c4ccccc4CCC32)cc1 (stereo not given)
inactive: [1] 98.8% | [2] 10.2% | [3] 25.4% | [4] 58.5% | [5] 47% | [6] 69.3% | [7] 40.2% | [8] 58% | [9] 60.1% | [10] 40% | [11] 44.5% | [12] 48.3% | [13] 76.5% | [14] 80.4% | [15] 66.6% | [16] 15.2% | [17] 49.9% | [18] 72.5% | [19] 76%

COc1cc(/C=C/C(=O)c2c(C)nc3ccccc3c2C)ccc1OCCCCOc1cc2c(cc1OC)C(=O)N1CCC[C@H]1C=N2
active: [1] -100% | [2] -55.5% | [3] -81.3% | [4] -65.9% | [5] -92.6% | [6] -35.6% | [7] -48.9% | [8] -90.6% | [9] -88% | [10] -79.6% | [11] -73.3% | [12] -100% | [13] -90.1% | [14] -97.8% | [15] -24.6% | [16] -100% | [17] -99.2% | [18] -92.2% | [19] -85.5%

O=c1ccn(-c2ncnc3nc[nH]c23)cc1
inactive: [1] 101% | [2] 89.9% | [3] 68.8% | [4] 101% | [5] 79.6% | [6] 95.2% | [7] 115% | [8] 96.4% | [10] 102% | [11] 109% | [12] 80.6% | [13] 98.4% | [14] 95.5% | [15] 96.6% | [17] 92.8% | [18] 96.3% | [19] 94.6%
active: [9] 3.23%

COc1cc(C2NN=C3c4ccccc4CCC32)cc(OC)c1OC (stereo not given)
inactive: [1] 92.5% | [2] 42.8% | [3] 48.6% | [4] 48.4% | [5] 87.2% | [6] 84% | [7] 102% | [8] 85.4% | [10] 72.4% | [11] 105% | [12] 59.8% | [13] 79.3% | [14] 94.7% | [15] 75.2% | [16] 72.2% | [17] 69.8% | [18] 82.4% | [19] 101%
active: [9] -36.4%

O=C(Nc1ccc(Cl)c(Cl)c1)NS(=O)(=O)c1cnccc1Oc1ccc(F)cc1
active: [9] -7.26%
inactive: [1] 78.5% | [2] 19.6% | [3] 41.2% | [4] 93.9% | [5] 38% | [6] 80.7% | [7] 13.7% | [8] 90.1% | [10] 73.9% | [11] 75.1% | [12] 79% | [13] 57% | [14] 56.8% | [15] 22.2% | [16] 108% | [17] 59.2% | [18] 83.3% | [19] 94.5%

COC(=O)[C@]12CC[C@@H](C)[C@H](C)[C@@H]1C1=CC[C@@H]3[C@@]4(C)C(C=O)=C[C@@](C)(COC(=O)c5ccco5)[C@@H]4[C@H](O)C[C@@]3(C)[C@]1(C)CC2
active: [1] -74.3% | [2] 2.92% | [3] -63.6% | [4] -47.4% | [5] -63% | [6] 2.92% | [7] -76.2% | [8] -62.6% | [20] -23.3% | [11] -64.4% | [13] 7.8% | [14] -76.8% | [15] -8% | [16] -94.9% | [18] -91.4%

From PubChem BioAssay (NCI)
